An excerpt weighted towards active compounds, which were near 2.1% of everything screened.
STAT3 binder: STAT3 (human) binding; P40763; Small molecule microarray, His-STAT3 binding, anti-His fluorescence; calls only; actives 0.2% (n = 17,000); AID 624138;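 active means compounds whose four printed spots each show fluorescence over background unusually high for their array block, chance value under 7%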
p53 mut binder: mutant p53 (human) binding. calls only. actives 0.4% (n = 17,000). small molecule microarray binding, anti-GST fluorescence;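 active means compounds whose four printed spots each glow above background more than chance allows, each with a p-value under 7%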
Myc binder: binders of human c-Myc. actives 1.5% (n = 17,000). P01106. small molecule microarray, His-c-Myc binding, anti-His fluorescence. calls only;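 active means spot fluorescence over background with P-value below 7% in all four replicate spots, showing protein binding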;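 further: score is binary with 100 for all four spots passing and 0 otherwise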
Target sequence (P01106 whole entry, looked up): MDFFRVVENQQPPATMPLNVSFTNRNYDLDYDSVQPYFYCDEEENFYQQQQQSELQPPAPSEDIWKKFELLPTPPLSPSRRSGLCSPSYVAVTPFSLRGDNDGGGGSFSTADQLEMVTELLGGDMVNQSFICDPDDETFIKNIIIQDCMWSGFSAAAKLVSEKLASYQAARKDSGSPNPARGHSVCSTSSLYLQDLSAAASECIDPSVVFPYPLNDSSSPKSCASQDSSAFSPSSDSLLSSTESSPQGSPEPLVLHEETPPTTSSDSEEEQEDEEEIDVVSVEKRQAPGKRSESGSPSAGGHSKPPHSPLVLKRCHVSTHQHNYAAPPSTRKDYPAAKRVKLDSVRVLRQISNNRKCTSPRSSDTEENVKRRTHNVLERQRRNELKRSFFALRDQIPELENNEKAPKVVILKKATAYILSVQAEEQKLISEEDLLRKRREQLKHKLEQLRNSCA
NFkB SMM: binders of human NF-kappa-B p105; Small molecule microarray, anti-His fluorescence binding; P19838; calls only; AID 624139; actives 1.3% (n = 17,000);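 active means spot fluorescence over background significantly raised, with a chance value under 7% in all four replicate spots of the compound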;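 further: probe protein is his-tagged human p50 processed subunit at 1 µg/ml; raw spot fluorescence signals with no normalization applied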
* hit, by the source's call; i = inactive; + = active, no number.

SMILES	STAT3 binder	p53 mut binder	Myc binder	NFkB SMM
CSc1cccc(NC(=O)CNS(=O)(=O)c2c(C)cc(C)cc2C)c1	i	i	i	i
C[C@H]1CN([C@@H](C)CO)C(=O)Cc2cc(NS(=O)(=O)c3ccc(Cl)cc3)ccc2O[C@@H]1CN(C)CC1CCCCC1	i	+	+	+
C[C@@H]1CN([C@@H](C)CO)C(=O)c2cc(NC(=O)CCCN(C)C)ccc2O[C@H]1CN(C)C(=O)Nc1ccc2c(c1)OCO2	i	i	i	i
C[C@@H]1CCCCO[C@@H](CN(C)Cc2ccc(C(F)(F)F)cc2)[C@H](C)CN([C@@H](C)CO)C(=O)c2cc(NC(=O)Cc3ccccc3)ccc2O1	i	i	i	i
CC(C)NC(=O)Nc1ccc2c(c1)C(=O)N([C@H](C)CO)C[C@@H](C)[C@H](CN(C)Cc1ccccc1)OCCCC[C@@H](C)O2	i	i	i	i
COc1cc(OC)nc(NC(=O)CSc2nc3ccccc3s2)n1	i	i	i	i
Cc1noc(C)c1S(=O)(=O)Nc1ccc2c(c1)C(=O)N([C@H](C)CO)C[C@H](C)[C@H](CN(C)C)OCCCC[C@@H](C)O2	i	i	i	i
CC(C)NC(=O)N(C)C[C@H]1OCCCC[C@@H](C)Oc2ccc(NC(=O)c3ccncc3)cc2C(=O)N([C@@H](C)CO)C[C@H]1C	i	i	i	+
C[C@@H]1CCCCO[C@H](CN(C)C(=O)Nc2ccccc2)[C@@H](C)CN([C@@H](C)CO)C(=O)c2cc(NC(=O)CCC(F)(F)F)ccc2O1	i	i	+	i
C[C@@H]1CN([C@@H](C)CO)C(=O)c2cc(NC(=O)CCC(F)(F)F)ccc2O[C@@H](C)CCCCO[C@H]1CN(C)C(=O)CCC(F)(F)F	i	i	i	+
C[C@H](CO)N1C[C@H](C)[C@H](CN(C)S(=O)(=O)c2ccccc2)OCCCC[C@H](C)Oc2ccc(N(C)C)cc2C1=O	i	+	i	+
C[C@@H]1CN([C@H](C)CO)C(=O)Cc2cc(NS(=O)(=O)c3ccc(Cl)cc3)ccc2O[C@@H]1CN(C)C(=O)Nc1ccc(F)cc1	i	i	i	i
C[C@@H]1CN([C@H](C)CO)C(=O)c2cc(N(C)C)ccc2O[C@@H](C)CCCCO[C@@H]1CN(C)Cc1ccccc1	+	+	i	i
C/C=C(\C)C(=O)O[C@H]1[C@H](OC(C)=O)[C@@]2(CO)C(CC1(C)C)C1=CCC3[C@@]4(C)CC[C@H](O[C@@H]5O[C@H](C(=O)O)[C@@H](O)[C@H](O[C@@H]6O[C@H](CO)[C@H](O)[C@H](O)[C@H]6O[C@@H]6O[C@@H](C)[C@H](O)[C@@H](O)[C@H]6O)[C@H]5O[C@@H]5O[C@H](CO)[C@@H](O)[C@H](O)[C@H]5O)C(C)(C)C4CC[C@@]3(C)[C@]1(C)C[C@H]2O (some centres undefined)	i	i	i	+
Cc1cc2nn(-c3ccc(F)cc3)nc2cc1NC(=S)NC(=O)COc1ccccc1	i	i	i	i
COc1ccc(CN(C)C[C@H]2Oc3ccc(NC(=O)C4CC4)cc3C(=O)N([C@H](C)CO)C[C@@H]2C)cc1	i	i	i	i
C[C@H]1CCCCO[C@H](CN(C)Cc2ccncc2)[C@@H](C)CN([C@@H](C)CO)C(=O)c2cc(NS(=O)(=O)c3ccccc3)ccc2O1	i	i	i	i
C[C@@H]1CCCCO[C@H](CN(C)C(=O)CCC(F)(F)F)[C@H](C)CN([C@@H](C)CO)C(=O)c2cc(NC(=O)c3ccncc3)ccc2O1	i	i	i	+
O=S(=O)(N[C@@H]1CCCN(Cc2ccc(OCCO)cc2)C1)c1ccc2ccccc2c1	i	i	i	i
Cc1ccc(-c2cc3ccccn3c2C(=O)CSc2nnc(C)s2)cc1	i	i	+	i
C[C@H]1CCCCO[C@@H](CN(C)C(=O)C2CCCCC2)[C@@H](C)CN([C@@H](C)CO)C(=O)c2cc(NC(=O)c3ccncc3)ccc2O1	i	i	i	i
C[C@H]1CN([C@@H](C)CO)C(=O)c2cccc(NC(=O)NC3CCCCC3)c2O[C@@H]1CN(C)C(=O)Nc1ccc(F)cc1	i	i	i	i
C/C=C/C/C=C/CCC(=O)[C@H]1O[C@H]1C(N)=O	i	i	i	+
C[C@@H]1CN([C@H](C)CO)C(=O)c2cccc(NC(=O)NC3CCCCC3)c2O[C@@H]1CN(C)C(=O)Nc1ccc(C(F)(F)F)cc1	i	i	i	i
C[C@H](CO)N1C[C@H](C)[C@H](CN(C)S(=O)(=O)c2cccs2)OCc2cn(nn2)CCCC1=O	i	i	i	i
C[C@@H]1CCCCO[C@H](CN(C)C(=O)Nc2ccc(C(F)(F)F)cc2)[C@H](C)CN([C@@H](C)CO)C(=O)c2cc(NS(C)(=O)=O)ccc2O1	+	i	i	i
